Source: the supplement of paper PMC9262897, “Low-cost anti-mycobacterial drug discovery using engineered E. coli” (Nature Communications, 2022)
Where a name gives a salt, the structure may show the parent alone. ± gives the standard deviation of the averaged measurements.

How the values were obtained:
Test in all cases: growth (OD600 after 10 h); higher = more growth (less inhibition)
[1] = system: E. coli TESEC Alr+ wild-type control; conditions: compound 0.1 mM; raw OD600 reference: median of DMSO wells 0.241, cell-free background 0.041
Procedure: (§1)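 TESEC Mtb Alr E. coli, or the Alr+ wild-type control, in 384-well plates with Prestwick library compounds at 0.1 mM and 1% DMSO, across arabinose induction levels of 1E3 to 1E7 nM. Growth is read as OD600 after 10 h at 37 °C in triplicate biological replicates.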

E. coli TESEC Mtb Alr [2] = conditions: compound 0.1 mM
Procedure: as §1

E. coli TESEC Mtb Asd = conditions: compound 0.1 mM
Procedure: (§2)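 TESEC E. coli strains in which the native enzyme is deleted and replaced by arabinose-inducible Mtb Asd, DapB, CysH or TrpD, each grown in its selective medium. Strains were screened against the Prestwick library at 0.1 mM and 1% DMSO in 384-well format at low and high arabinose induction. Growth is read as OD600 after 10 h in triplicate.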

E. coli TESEC Mtb DapB = conditions: compound 0.1 mM
Procedure: as §2

[3] = system: E. coli TESEC Alr+ wild-type control; conditions: compound 0.1 mM; raw OD600 reference: median of DMSO wells 0.49, cell-free background 0.052
Procedure: (§3)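 TESEC Mtb Alr E. coli (ΔaraC ΔtolC ΔentC Δalr ΔdadX, arabinose-inducible Mtb Alr) or the Alr+ wild-type control strain, grown in defined M9-fructose medium without D-alanine in 96-well plates with Prestwick library compounds at 0.1 mM and 1% DMSO. Low Alr induction is 0.1 µM arabinose and high induction is 10 mM arabinose.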

E. coli TESEC Mtb Alr [4] = conditions: compound 0.1 mM; remark: listed apart in the source
Procedure: as §3

[5] = arabinose 1000 nM, raw OD600 reference: median of DMSO wells 0.294, cell-free background 0.041
[6] = arabinose 10000 nM, raw OD600 reference: median of DMSO wells 0.264, cell-free background 0.041
[7] = arabinose 100000 nM, raw OD600 reference: median of DMSO wells 0.201, cell-free background 0.041
[8] = arabinose 1000000 nM, raw OD600 reference: median of DMSO wells 0.193, cell-free background 0.041
[9] = arabinose 10000000 nM, raw OD600 reference: median of DMSO wells 0.146, cell-free background 0.041
[10] = arabinose induction (level): High, raw OD600 reference: median of DMSO wells 0.331, cell-free background 0.041
[11] = arabinose induction (level): Low, raw OD600 reference: median of DMSO wells 0.417, cell-free background 0.041
[12] = arabinose induction (level): High, raw OD600 reference: median of DMSO wells […], cell-free background 0.041
[13] = arabinose induction (level): Low, raw OD600 reference: median of DMSO wells 0.227, cell-free background 0.041
[14] = arabinose 100 nM, raw OD600 reference: median of DMSO wells 0.413, cell-free background 0.052
[15] = arabinose 10000000 nM, raw OD600 reference: median of DMSO wells […], cell-free background 0.052

Compound	growth [1]	growth (E. coli TESEC Mtb Alr [2]; [5])	growth (E. coli TESEC Mtb Alr [2]; [6])	growth (E. coli TESEC Mtb Alr [2]; [7])	growth (E. coli TESEC Mtb Alr [2]; [8])	growth (E. coli TESEC Mtb Alr [2]; [9])	growth (E. coli TESEC Mtb Asd; [10])	growth (E. coli TESEC Mtb Asd; [11])	growth (E. coli TESEC Mtb DapB; [12])	growth (E. coli TESEC Mtb DapB; [13])	growth [3]	growth (E. coli TESEC Mtb Alr [4]; [14])	growth (E. coli TESEC Mtb Alr [4]; [15])
O=C(COc1ccc(Cl)cc1)N1CCN(Cc2ccc3c(c2)OCO3)CC1 [Fipexide hydrochloride]	0.13 ± 0.0038	0.146 ± 0.0033	0.138 ± 0.0033	0.154 ± 0.0017	0.0771 ± 0.0022	0.144 ± 0.0034	0.207 ± 0.039	0.214 ± 0.025	0.167 ± 0.0018	0.234 ± 0.024	0.303 ± 0.022	0.38 ± 0.029	0.168 ± 0.033
CC(C)(C)NC(=O)[C@H]1CC[C@H]2[C@@H]3CC[C@H]4NC(=O)C=C[C@]4(C)[C@H]3CC[C@]12C [Finasteride]	0.121 ± 0.003	0.201 ± 0.015	0.201 ± 0.0065	0.133 ± 0.0022	0.0954 ± 0.00085	0.144 ± 0.0043	0.308 ± 0.064	0.268 ± 0.064	0.183 ± 0.0049	0.228 ± 0.006	0.351 ± 0.011	0.366 ± 0.022	0.182 ± 0.03
CCN[C@H]1CN(CCCOC)S(=O)(=O)c2sc(S(N)(=O)=O)cc21 [Brinzolamide]	0.248 ± 0.012	0.282 ± 0.017	0.261 ± 0.0091	0.219 ± 0.03	0.182 ± 0.0056	0.135 ± 0.0031	0.259 ± 0.085	0.385 ± 0.11	0.202 ± 0.013	0.215 ± 0.011	0.579 ± 0.098	0.405 ± 0.0097	0.3104 ± 0.0022
CN(N=O)C(=O)N[C@H]1C(O)O[C@H](CO)[C@@H](O)[C@@H]1O (mixture of isomers) [Streptozotocin]	0.197 ± 0.0036	0.259 ± 0.028	0.2526 ± 0.0016	0.147 ± 0.0062	0.14 ± 0.0077	0.0717 ± 0.0018	0.243 ± 0.0054	0.305 ± 0.045	0.192 ± 0.016	0.206 ± 0.015	0.226 ± 0.025	0.378 ± 0.019	0.0602 ± 0.0034
CC(=O)/N=c1/sc(S(N)(=O)=O)nn1C [Methazolamide]	0.247 ± 0.0057	0.301 ± 0.019	0.266 ± 0.0036	0.198 ± 0.019	0.193 ± 0.0042	0.138 ± 0.01	0.342 ± 0.034	0.447 ± 0.02	0.207 ± 0.013	0.228 ± 0.01	0.438 ± 0.049	0.397 ± 0.012	0.348 ± 0.027
NCCCCCC(=O)O [Aminocaproic acid]	0.249 ± 0.0031	0.314 ± 0.019	0.257 ± 0.016	0.1768 ± 0.00047	0.172 ± 0.0099	0.161 ± 0.0086	0.47 ± 0.023	0.438 ± 0.028	0.206 ± 0.02	0.28 ± 0.025	0.463 ± 0.025	0.407 ± 0.017	0.354 ± 0.025
N=C(N)NCCN1CCCCCCC1 [Guanethidine sulfate]	0.255 ± 0.0095	0.298 ± 0.027	0.266 ± 0.0054	0.24 ± 0.012	0.173 ± 0.011	0.168 ± 0.011	0.291 ± 0.094	0.366 ± 0.069	0.205 ± 0.0096	0.247 ± 0.008	0.468 ± 0.04	0.419 ± 0.008	0.384 ± 0.015
CC(C)(CO)C(O)C(=O)NCCCO (stereo not drawn) [Panthenol (D)]	0.261 ± 0.0085	0.296 ± 0.01	0.261 ± 0.0092	0.216 ± 0.053	0.192 ± 0.0077	0.147 ± 0.0069	0.357 ± 0.034	0.409 ± 0.043	0.185 ± 0.0037	0.219 ± 0.024	0.5 ± 0.047	0.406 ± 0.011	0.287 ± 0.13
O=C(N/N=C/c1ccc([N+](=O)[O-])o1)c1ccc(O)cc1 [Nifuroxazide]	0.148 ± 0.0071	0.217 ± 0.018	0.0914 ± 0.0034	0.164 ± 0.022	0.0664 ± 0.0028	0.133 ± 0.0085	0.053 ± 0.00057	0.0519 ± 0.0049	0.0553 ± 0.0015	0.0557 ± 0.0021	0.0581 ± 0.0039	0.0646 ± 0.0031	0.0578 ± 0.0014
Cc1scc2c1N(C(=O)CN1CCN(C)CC1)c1ccccc1NC2=O [Telenzepine dihydrochloride]	0.242 ± 0.0054	0.309 ± 0.0066	0.241 ± 0.0053	0.208 ± 0.012	0.162 ± 0.0049	0.153 ± 0.0031	0.321 ± 0.083	0.442 ± 0.025	0.1919 ± 0.0014	0.264 ± 0.071	0.545 ± 0.024	0.407 ± 0.011	0.338 ± 0.0097
CNC(=O)c1c(I)c(C(=O)NCC(=O)Nc2c(I)c(C(=O)O)c(I)c(C(=O)NCCO)c2I)c(I)c(N(C)C(C)=O)c1I [Ioxaglic acid]	0.239 ± 0.0087	0.2972 ± 0.0024	0.28 ± 0.0056	0.219 ± 0.0065	0.215 ± 0.015	0.139 ± 0.0059	0.343 ± 0.027	0.359 ± 0.048	0.198 ± 0.013	0.211 ± 0.013	0.606 ± 0.023	0.426 ± 0.0094	0.3518 ± 0.0018
CS(=O)(=O)OCCCCOS(C)(=O)=O [Busulfan]	0.241 ± 0.017	0.287 ± 0.025	0.272 ± 0.0066	0.233 ± 0.026	0.184 ± 0.0057	0.139 ± 0.0018	0.378 ± 0.022	0.414 ± 0.036	0.209 ± 0.0074	0.286 ± 0.024	0.445 ± 0.033	0.4123 ± 0.004	0.362 ± 0.029
CC1(C)O[C@@H]2C[C@H]3[C@@H]4C[C@H](F)C5=CC(=O)C=C[C@]5(C)[C@H]4[C@@H](O)C[C@]3(C)[C@]2(C(=O)CO)O1 [Flunisolide]	0.204 ± 0.015	0.297 ± 0.0098	0.261 ± 0.0019	0.192 ± 0.011	0.159 ± 0.0049	0.138 ± 0.0048	0.342 ± 0.064	0.458 ± 0.025	0.214 ± 0.021	0.241 ± 0.01	0.418 ± 0.031	0.4 ± 0.0095	0.335 ± 0.012
CN(C)CCOC(=O)COc1ccc(Cl)cc1 [Meclofenoxate hydrochloride]	0.235 ± 0.0029	0.3 ± 0.018	0.267 ± 0.0092	0.199 ± 0.013	0.184 ± 0.0027	0.138 ± 0.0014	0.355 ± 0.032	0.426 ± 0.029	0.199 ± 0.014	0.204 ± 0.019	0.511 ± 0.083	0.4 ± 0.013	0.313 ± 0.014
CCN(CC)CCOC(=O)c1ccc(N)cc1 [Procaine hydrochloride]	0.254 ± 0.0063	0.254 ± 0.065	0.273 ± 0.0077	0.2 ± 0.034	0.193 ± 0.0097	0.146 ± 0.0049	0.339 ± 0.035	0.384 ± 0.038	0.203 ± 0.026	0.251 ± 0.046	0.52 ± 0.05	0.412 ± 0.0056	0.259 ± 0.17
NC(=O)c1cc[n+](CC2=C(C(=O)[O-])N3C(=O)[C@@H](NC(=O)[C@@H](c4ccccc4)S(=O)(=O)O)[C@H]3SC2)cc1 [Cefsulodin sodium salt]	0.257 ± 0.0041	0.309 ± 0.014	0.235 ± 0.007	0.228 ± 0.006	0.2032 ± 0.0015	0.145 ± 0.0069	0.33 ± 0.084	0.423 ± 0.028	0.211 ± 0.013	0.245 ± 0.015	0.636 ± 0.015	0.366 ± 0.012	0.356 ± 0.014
